# A selection: hits, their analogues and other compounds. The true share with any hit is near 3.4%.
# AI-2 QS mod: modulators of Vibrio harveyi AI-2 quorum sensing system; Vibrio harveyi JMH597 AI-2 luminescence/OD600 ratio, 9 h; stronger effect = lower value; strain lacks LuxN and CqsS sensors; 0 = neutral-control median; activity change, % at 7.5 µM; actives 0.4% (n = 300,000); AID 2094; in the data active = activity change below about -75%, passing the limit was not always enough;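 also: luminescence divided by OD600 gain over 9 h not by final OD600 alone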
# HSF1 inh: HSF1 inhibition; activity change, negative = inhibition, % at 7.5 µM (by protocol); NIH3T3-HGL HSE-luciferase, MG132-induced, luminescence 8 h; stronger effect = lower value; actives 0.77% (n = 300,000);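 active = more than half of replicate wells show activity change below -50%, luminescence cut by over half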;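 also: luciferase reports HSF-1 transcriptional activity via heat shock element; 0% = median of DMSO wells and -100% = zero luminescence signal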
# SMARCA2 activ: SMARCA2 function activation, primary screen | MG213 cells, MMTV-luciferase reporter, dexamethasone, overnight | activation, % at 9.1 µM | actives 1% (n = 370,000) | AID 652017; in the data active = activation above about 7.8%;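 also: 0% = vehicle wells and 100% = reference activator wells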
# FXN GAA850 act: activators of GAA850 frataxin (FXN) promoter; actives 0.56% (n = 360,000); HEK293 lucGAA850 FXN promoter luciferase reporter, 24 h; percent of 10 µM SAHA response; activation, % at 6 µM; AID 540364;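 active = activation above the average of all compounds screened plus 3 SD, cutoff fixed separately per campaign, cut at about 7.5% in these data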;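 also: 0% = DMSO wells and 100% = 10 µM SAHA wells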
# HSP90 inh: inhibitors of HSP90 luciferase refolding in rabbit reticulocyte lysate; luciferase refolding luminescence, 3 h; inhibition, % at 5.6 µM; actives 0.91% (n = 290,000);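 active = inhibition above the screen-wide mean plus 3 SD, computed separately per campaign, cut at about 16% in these data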;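 also: 0% = DMSO wells and 100% = 60 µM geldanamycin wells; inhibitors lower the luminescence because luciferase stays unfolded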
# PG9 Ab binder: binds the HIV-1 gp120 antibody PG9; inhibition, % at 6.7 µM; TR-FRET gp120-PG9 antibody binding; actives 0.43% (n = 360,000); AID 624416; in the data active = inhibition above about 8.5%
# SMARCA2 conf: confirmation of SMARCA2 (BRM) function activators; activation, % at 9.1 µM; shares compounds with SMARCA2 activ; actives 30% (n = 3,500); MG213 cells, MMTV-luciferase with dexamethasone, luminescence, overnight; MG213 cells expressing E1A, Rb sequestered; DMSO wells 0%, reference activator 100%;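 active = activation above its plate's cutoff, the mean activation of tested wells plus 3 SD, cut at about 7.9% in these data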
# VP16 Luc act: counter-screen for SMARCA2 activators: GAL4-VP16 luciferase reporter activation | shares compounds with SMARCA2 activ | HEK293 GAL4-VP16 pG5luc reporter, luciferase luminescence; scaled: DMSO wells 0%, SAHA wells 100% | activation, % at 9.1 µM | actives 41% (n = 3,500);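 active = activation above the solvent-only control well mean plus 3 SD, averaged across control plates, cut at about 5.2% in these data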
# * marks the source's active call; other numbers are inactive results; . = no result given.
SMILES,AI-2 QS mod,HSF1 inh,SMARCA2 activ,FXN GAA850 act,HSP90 inh,PG9 Ab binder,SMARCA2 conf,VP16 Luc act
CCOC(=O)Cn1nc(NC(=O)c2ccc(C(=O)OC)cc2)cc1C,22,8,11*,2,-1,-4,9.4*,2
Cc1cc(C)c2[nH]c(=O)c(CN(Cc3cccnc3)C(=S)NCCCN(C)C)cc2c1,14,0,11*,2,-1,1,-4,2
Cc1cc(=O)oc2cc(OCCc3ccccc3)ccc12,-9,25,8.6*,0,-3,-2,8.7*,21*
O=C(COc1ccccc1)NNC(=O)c1cc2ccccc2o1,27,-8,9.6*,-1,-4,-2,1,2
Fc1ccc2nc3[nH]c4ccccc4c3nc2c1,8,27,13*,6,0,-1,17*,13*
C/C(CC(=O)Nc1ccc(Cl)cc1C(F)(F)F)=N\NC(=O)c1cccs1,16,29,10*,5,1,-1,4,3
CC(C)COc1ccc(-c2nnn(CC(=O)N3CCCC3)n2)cc1,23,5,9.9*,3,1,-3,6,8.2*
COc1ccc(C(=O)/C=C/c2ccc(C)cc2)c(OC(=O)c2ccc([N+](=O)[O-])cc2)c1,20,-5,-2,0,-3,0,.,.
COc1ccc(OCc2nn3c(-c4ccccc4)nnc3s2)cc1,.,.,-6,.,.,.,.,.
CC(=O)c1c(C)oc2c1cc(O)c1ccccc12,9,5,-3,2,1,-2,.,.
O=C(Nc1ccc(NC(=O)c2cccs2)cc1)c1cccs1,10,23,4,3,-1,-2,.,.
CCOC(=O)/C(=N/Nc1ccccc1)c1csc(Nc2ccccc2)n1,10,6,-5,7,4,2,.,.
Cc1cc(C)c(C#N)c(SCc2cc3c(cc2Cl)OCO3)n1,14,6,13*,2,1,-2,-2,0
COc1ccc(-n2cnc(=S)[nH]c2=S)cc1,.,.,14*,2,.,0,21*,2
Cc1ccc(C)c(OCC(=O)Nc2c[nH]c(=O)[nH]c2=O)c1,8,0,-1,2,1,-1,.,.
O=C(NNC(=O)C1CC2CCC1C2)c1sc2ccccc2c1Cl (configuration not stated),30,13,8.4*,5,-2,0,5,5
O=[N+]([O-])c1cc2cccnc2c2ncccc12,-4,-21,-3,-1,-1,-1,.,.
CCOC(=O)c1ccc(NC(=S)N(CCN(C)C)C(C)c2ccncc2)cc1 (configuration not stated),22,-2,11*,2,-3,-1,-2,-1
C=CCN1CC(COCCCC)Oc2ccc(Cl)cc2S1(=O)=O (configuration not stated),.,.,-5,.,.,-1,.,.
Cc1cccc(NC(=O)COc2ccc3c(c2)CCC3)n1,.,.,9.7*,3,.,-4,6,5.5*
O=C(Nc1cc(Br)ccc1O)c1cc(-c2cccs2)on1,24,1,9.8*,4,1,-1,8,4
CN(C(=O)c1ccc(Cl)cc1)c1ccc(OCC(=O)Nc2cc(C(=O)O)ccc2Cl)cc1,.,.,7,.,.,-1,.,.
COC(=O)c1sc(NC(=O)COc2cccc3ccccc23)nc1C,35,-27,10*,-2,0,6,4,2
O=C(OCc1ccccc1)N1C=CC2CC1c1c(Cl)cccc12 (configuration not stated),.,.,-2,0,.,1,.,.
O=C(CC1C=Cc2ccccc2N1C(=O)c1ccccc1)c1ccccc1 (configuration not stated),3,24,0,0,1,-2,.,.
SMILES,AI-2 QS mod,HSF1 inh,SMARCA2 activ,FXN GAA850 act,HSP90 inh,PG9 Ab binder,SMARCA2 conf,VP16 Luc act
CCOC(=O)[C@@]12CCC3=C1N(CCC3)C(=O)[C@H](CC(=O)NCC1CCCCC1)C2,.,.,1,.,.,.,.,.
Cc1ccc(S(=O)(=O)N/N=C\c2ccc(Cl)c([N+](=O)[O-])c2)cc1,1,7,11*,1,0,0,1,-1
O=C(O)COc1ccccc1C=NNC(=O)Cc1cc(=O)[nH][nH]1,.,.,-5,.,.,.,.,.
Cc1ccc(C(=O)COc2cc(C)nc3nncn23)cc1,15,-4,11*,1,1,-4,-2,2
COc1cc(/C=N/N=C2/NC(=O)C(Cc3ccccc3)S2)ccc1O (configuration not stated),21,.,9.0*,6,-2,0,6,5.3*
O=C(O)C1c2ccccc2Cc2ccccc21,.,.,4,1,.,-3,.,.
Cc1ccc(CN=c2c([N+](=O)[O-])nn(-c3ccc4c(c3)OCCO4)n2O)cc1,40,45,-2,4,-2,0,.,.
CC(=O)Nc1cccc(-c2cc(NC(C)=O)c3ncc(-c4cccc(C(C)=O)c4)n3c2)c1,.,.,8.9*,-4,.,-3,4,1
CCn1c(/C=C/c2ccccc2)nc2ccccc21,7,39,9.2*,3,4,-2,11*,11*
O=S1(=O)C=C(Oc2ccc(F)cc2)c2ccccc21,-17,0,-3,2,1,1,.,.
O=C(O)Cc1coc2cc3c(cc12)CCC3,34,-7,-4,1,5,2,.,.
COc1cccc(CNC(=O)c2cc(COc3c(F)cccc3F)on2)c1,-12,4,0,2,-2,-1,.,.
CC(C)(C)NC(=O)CSc1nnc(NC(=O)c2ccccc2Cl)s1,20,.,0,3,-8,-2,.,.
COc1ccccc1Cc1c(-c2ccc(C#N)cc2)nc2c3ccccc3ccn12,.,.,-1,.,.,2,.,.
CC1(C)Cc2c(C#N)c(N)n(-c3ccccc3)c(=S)c2CO1,14,28,-4,3,-4,-1,.,.
COc1ccccc1-c1ccc2c(c1)C(C)(Cc1ccc(OC(F)(F)F)cc1)C(=O)N2 (configuration not stated),.,.,-4,6,.,0,.,.
COc1ccc(S(=O)(=O)NCCc2ccc(F)cc2)cc1,30,8,-2,1,-2,0,.,.
Fc1ccc2nc(-c3ccc(CN4CCC(c5nc6ccccc6[nH]5)CC4)cc3)c(-c3ccccc3)nc2c1,.,.,2,.,.,-2,.,.
